These results are taken from PMC7826789 (International Journal of Molecular Sciences, 2021).

Each structure is given as a SMILES string.
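Note: KINOMEscan scanMAX binding as percent activity remaining versus control; lower means stronger binding.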

The experiment relates to TAOK1. As to conditions: Compound Concentration (nM):1000.
As to `COc1cc(C=NNc2ncnc3c2cnn3-c2ccccc2)ccc1O` [GW513184X], the “Percent Control” value is 100%.
On to `CCS(=O)(=O)c1ccc(OC)c(Nc2ncc(-c3cccc(OC)c3)o2)c1` [GW580509X], for which the “Percent Control” value was determined as 100%.
With `Cl.O=C(Nc1ccc(Oc2ccc3[nH]c(NC(=O)c4ccco4)nc3c2)cc1)Nc1cc(C(F)(F)F)ccc1F` [GW683134A], the “Percent Control” value is on record as 100%.
For `CN1CCN(C(=O)c2ccc(NC(=O)Nc3ccc(N(C)c4ccnc(Nc5ccc(CS(C)(=O)=O)cc5)n4)cc3)cc2)CC1.Cl` [GW830263A] the value was 71%; for `COc1cc(N2CCN(C(C)C)CC2)ccc1Nc1nc(Nc2ccc(F)cc2C(=O)NC[C@@H](O)CO)c2cc[nH]c2n1` [GSK1392956A], 67%.
In the case of `C[C@@H](Oc1cc(-n2cnc3ccc(OC4CCN(C)CC4)cc32)sc1C(N)=O)c1ccccc1Cl` [GSK579289A], the “Percent Control” value came out at 75%.
In the case of `COc1ccc2cc(-c3c(-c4ccncc4)nc(-c4ccc(S(C)(=O)=O)cc4C)n3C)ccc2c1` [SB-633825], the “Percent Control” value was 84%.
`COC(=O)Nc1nc2ccc(Oc3ccc(NC(=O)Nc4cc(C(F)(F)F)ccc4F)cc3)cc2s1.Cl` [GW693917A]: the “Percent Control” value came out at 84%.
Turning to `CN(C)CCNC(=O)Nc1ccc(N(C)c2ccnc(Nc3ccc(CS(C)(=O)=O)cc3)n2)cc1.Cl` [GW830900A], the “Percent Control” value amounted to 80%.
As for `COc1cc(/C=N/Nc2ncnc3[nH]ncc23)ccc1O` [GW578748X], the “Percent Control” value was determined as 51%.
In the case of `COc1cc2ncn(-c3cc(O[C@H](C)c4ccccc4Cl)c(C(N)=O)s3)c2cc1OC` [GSK237701A] it was 54%.
For `CN(C)c1cc2c(Nc3ccc4c(cnn4Cc4ccccc4)c3)ncnc2cn1` [GW282974X] the value was 92%; for `Cl.O=S1CCN(Cc2ccc(-c3ccc4ncnc(Nc5ccc(OCc6ccccc6)c(F)c5)c4c3)o2)CC1` [GW576924A], 100%; for `CCc1ccc(Oc2nccc(-c3c(-c4ccc(F)cc4)ncn3C3CCNCC3)n2)cc1` [SB-242719], 82%.
In the case of `Nc1ncnc2occ(-c3ccc(NC(=O)Nc4cc(C(F)(F)F)ccc4F)cc3)c12` [GW770249X] it was 75%.
As for `Cl.O=C(O[C@H]1CN[C@H](C#Cc2cc3ncnc(Nc4ccc5c(cnn5Cc5ccccc5)c4)c3s2)C1)N1CCOCC1` [GSK200398A], the “Percent Control” value is 91%.
For `Cl.c1ccc(Cc2nc3ccc(Nc4ncnc5ccccc45)cc3[nH]2)cc1` [GR269666A] the value was 100%.
Turning to `COc1ccc2c(-c3ccnc(Nc4cccc(OC(F)(F)F)c4)n3)cnn2n1` [GW810372X], the “Percent Control” value amounted to 73%.
In the case of `COc1cccc(-c2c[nH]c3c(N/N=C/c4ccncc4)ncnc23)c1` [GW814408X] it was 11%; in that of `CCn1c(-c2nonc2N)nc2c(C#CC(C)(C)O)nc(OCCNC)cc21.Cl` [GSK949675], 72%; in that of `NS(=O)(=O)c1ccc(Nc2ncc(-c3ccccc3)o2)cc1` [GW572399X], 72%.
On to `COc1ccc(COc2ccc(Cc3cnc(N)nc3N)cc2OC)cc1` [GW632580X], for which the “Percent Control” value came to 100%.
Consider `CC(C)COC(=O)c1ccc2c(c1)/C(=C/Nc1ccc(S(N)(=O)=O)cc1)C(=O)N2` [GW416981X], for which the “Percent Control” value was found to be 85%.
For the compound `Cl.O=C(Nc1ccc(Oc2ccc3[nH]c(NC(=O)c4ccccc4)nc3c2)cc1)Nc1cc(C(F)(F)F)ccc1F` [GW709042A], the “Percent Control” value is given as 90%.
`COc1cccc(-n2ncc3c(N/N=C/c4ccncc4)ncnc32)c1` [GW784752X]: the “Percent Control” value was found to be 39%.
Take `NS(=O)(=O)c1ccc(N/N=C2\C(=O)Nc3ccc(Cl)cc32)cc1` [GW280670X]: the “Percent Control” value was found to be 95%.
In the case of `O=C(Nc1n[nH]c2nc(-c3ccc(O)cc3)c(Br)cc12)C1CC1` [SB-725317] it was 1%.
For the compound `CC1=C(C(=O)Nc2ccc3[nH]ncc3c2)C(c2ccc3ccccc3c2)CC(=O)N1` (stereo not shown) [GSK270822A], the “Percent Control” value is given as 76%.
With `Cc1cc(O)cc(C)c1/C=C/c1cncc(C(N)=O)c1` [GW435821X], the “Percent Control” value is given as 74%.
For `NS(=O)(=O)c1ccc(N/N=C2\C(=O)Nc3ccc(C(=O)NCc4ccncc4)cc32)cc1` [GW300657X], the “Percent Control” value was 84%.
For `C/C(Nc1ccc(S(N)(=O)=O)cc1)=C1/C(=O)Nc2ccccc21` [GW335962X] the value was 81%; for `CC1=C(C(=O)Nc2ccc3[nH]ncc3c2)C(c2ccc(Cl)c(Cl)c2)CC(=O)N1` (stereo not shown) [GSK299115A], 68%.
For the compound `CCS(=O)(=O)c1ccc(OC)c(Nc2ncc(-c3cccc(F)c3)o2)c1` [GW621970X], the “Percent Control” value came out at 87%.
Consider `COc1ccccc1-c1cc(/C=C2\C(=O)Nc3ncc(Br)cc32)cc(Br)c1O` [GW442130X], for which the “Percent Control” value worked out at 93%.
As for `NS(=O)(=O)c1ccc(N/N=C2\C(=O)Nc3ccc(C(=O)NCCc4c[nH]cn4)cc32)cc1` [GW300660X], the “Percent Control” value is listed as 75%.
Regarding `O=C1Nc2ccc(C(=O)c3ccco3)cc2C1=Cc1cc(Cl)c(O)c(Cl)c1` [GW406108X], the “Percent Control” value was 40%.
Regarding `COc1cc(C)c(N(C)C(=O)CN(C)C)cc1Nc1nc(Nc2cccc(F)c2C(N)=O)c2cc[nH]c2n1` [GSK2219385], the “Percent Control” value is 100%.
Regarding `NS(=O)(=O)c1ccc(N/N=C2\C(=O)Nc3ccc(-c4cnco4)cc32)cc1` [GW276655], the “Percent Control” value was determined as 86%.
In the case of `COc1ccc2[nH]c3c4[nH]c5ccc(OC)cc5c4c4c(c3c2c1)C(=O)NC4=O` [GW296115X], the “Percent Control” value is on record as 100%.
With `COc1cc2ncnc(Nc3ccc4c(cnn4Cc4ccccc4)c3)c2cc1OC.Cl` [GW282449A], the “Percent Control” value amounted to 100%.
